Active and inactive are the calls of the source. How the source made its calls: active means hit-call score of the fitted dose curve at least 0.9, where 1 is the maximum; inactive means score below 0.9.

Assay [1] addresses Transcription factor E2F1 (Homo sapiens) (UniProt Q01094). Put plainly: ATG_E2F_CIS: Attagene CIS-FACTORIAL HepG2 Assay for human E2F Transcription Factor 1 (AID 2282935). The note with it: HepG2 Attagene cis-reporter, E2F reporter RNA transcripts; actives raise or lower the signal. In short, it runs like this: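 Gain or loss of reporter transcript, fitted against DMSO, reflects E2F1-driven transcription. Transiently transfected HepG2 dosed 24 h before RNA isolation. Quantified by fluorescent RT-PCR products separated by capillary electrophoresis.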

The nature of assay [2]: ATG_E_Box_CIS: Attagene CIS-FACTORIAL HepG2 Assay for human Enhancer Box (E-box) (AID 2282936). To be noted: HepG2 E-box cis-reporter transcription, actives raise or lower the signal. An outline of the steps: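 E-box-driven reporter transcripts measured in transiently transfected HepG2 after 24 h exposure: RNA reverse-transcribed, PCR-amplified, fluorescently labelled, digested and resolved by capillary electrophoresis. Gain or loss relative to DMSO.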

Assay [3] in a line: ATG_M_61_CIS: Attagene CIS-FACTORIAL HepG2 Assay for M61 Transcription Factor (Internal Marker) (AID 2282937). To be noted: HepG2 Attagene CIS-FACTORIAL M61 internal marker reporter; actives raise or lower the signal. In short, it runs like this: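 Human liver HepG2, transient MRTU transfection (cis promoter elements), 24 h compound. Total RNA → oligo(dT) RT → PCR → FAM label → HpaI → CE. Internal background marker; bidirectional fitting, DMSO = baseline.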

The nature of assay [4]: ATG_EGR_CIS: Attagene CIS-FACTORIAL HepG2 Assay for human Early Growth Response 1 (EGR1) (AID 2282938). The note with it: HepG2 Attagene CIS-FACTORIAL EGR reporter mRNA; actives raise or lower the signal. An outline of the steps: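 Transient transfection of human HepG2 with multiple cis-regulated reporter units, chemical exposure 24 h, total RNA isolated. Reverse transcription, PCR, fluorescent labelling and capillary electrophoresis quantify reporter transcripts; activity fitted bidirectionally against DMSO.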

Assay [5] can be described thus: ATG_M_19_CIS: Attagene CIS-FACTORIAL HepG2 Assay for M19 Transcription Factor (Internal Marker) (AID 2282939). To be noted: HepG2 Attagene CIS-FACTORIAL M19 internal marker reporter; actives raise or lower the signal. In short, it runs like this: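 Chemical-treated HepG2 (24 h) with MRTU constructs; reporter transcripts detected by fluorescent RT-PCR fragment analysis on capillary electrophoresis. Internal background marker, DMSO as baseline.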

The nature of assay [6]: ATG_ERE_CIS: Attagene CIS-FACTORIAL HepG2 Assay for Estrogen Response Element (ERE) (AID 2282940). The note with it: HepG2 ERE cis-reporter, Attagene RNA transcript; actives raise or lower the signal. An outline of the steps:
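Human liver cells (HepG2) bearing transiently transfected, promoter-regulated reporter units were exposed 24 h. Reporter mRNA induction was detected by capillary electrophoresis of labelled RT-PCR products and fitted bidirectionally to DMSO.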

Assay [7] is described as follows: ATG_Ets_CIS: Attagene CIS-FACTORIAL HepG2 Assay for human Erythroblast Transformation Specific (ETS) (AID 2282941). The note with it: HepG2 ETS cis-reporter transcription, actives raise or lower the signal. An outline of the steps: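 Endogenous transcription factor activity read as reporter mRNA via RT-PCR and capillary electrophoresis, with gain or loss fitted bidirectionally against DMSO. Human HepG2 liver cells, transiently transfected CIS reporter constructs, 24 h exposure.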

The target in assay [8] is Hepatocyte nuclear factor 3-beta (Homo sapiens) (UniProt Q9Y261). Put plainly: ATG_FoxA2_CIS: Attagene CIS-FACTORIAL HepG2 Assay for human Forkhead box A2 (FOXA2) (AID 2282942). To be noted: HepG2 cis-reporter transcription factor activity, 24 h; actives raise or lower the signal. In short, it runs like this: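 Transient MRTU transfection of HepG2 liver cells; 24 h treatment; total RNA → oligo(dT) RT → PCR → FAM primer extension → HpaI cut → CE. Bidirectional fit vs DMSO.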

A short description of assay [9]: ATG_FoxO_CIS: Attagene CIS-FACTORIAL HepG2 Assay for human Forkhead box O (FoxO) (AID 2282943). To be noted: HepG2 Attagene cis-reporter, FoxO element, mRNA; actives raise or lower the signal. An outline of the steps:
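Endogenous transcription factor activity read from multiplexed cis-promoter reporter transcripts in transiently transfected HepG2, 24 h after dosing. Reporter RNA measured via RT-PCR plus capillary electrophoresis of FAM-labeled products; gain or loss relative to DMSO.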

The nature of assay [10]: ATG_GATA_CIS: Attagene CIS-FACTORIAL HepG2 Assay for human GATA Binding Protein (AID 2282944). To be noted: HepG2 GATA cis-element reporter, Attagene multiplex mRNA; actives raise or lower the signal. An outline of the steps:
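Transfected cis-reporter HepG2 cells were treated with chemicals for 24 hours. Total RNA was then converted to cDNA, amplified with reporter-specific primers and analysed by fluorescent capillary electrophoresis, using DMSO-treated wells as baseline.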

Hepatocyte nuclear factor 3-beta (Homo sapiens), sequence (Q9Y261 whole entry, looked up): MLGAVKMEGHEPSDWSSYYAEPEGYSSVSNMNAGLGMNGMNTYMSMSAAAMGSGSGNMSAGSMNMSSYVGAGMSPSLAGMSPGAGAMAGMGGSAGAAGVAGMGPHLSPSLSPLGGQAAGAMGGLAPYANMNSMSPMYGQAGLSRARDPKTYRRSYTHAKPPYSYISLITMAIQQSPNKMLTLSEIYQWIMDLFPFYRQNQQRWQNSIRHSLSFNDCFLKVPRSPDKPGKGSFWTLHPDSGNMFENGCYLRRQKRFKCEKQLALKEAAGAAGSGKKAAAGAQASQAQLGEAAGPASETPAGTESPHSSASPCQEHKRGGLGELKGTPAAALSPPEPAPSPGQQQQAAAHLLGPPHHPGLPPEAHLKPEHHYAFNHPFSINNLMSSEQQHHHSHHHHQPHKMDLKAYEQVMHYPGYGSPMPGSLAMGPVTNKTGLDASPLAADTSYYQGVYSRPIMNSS
Transcription factor E2F1 (Homo sapiens), sequence (Q01094 whole entry, looked up): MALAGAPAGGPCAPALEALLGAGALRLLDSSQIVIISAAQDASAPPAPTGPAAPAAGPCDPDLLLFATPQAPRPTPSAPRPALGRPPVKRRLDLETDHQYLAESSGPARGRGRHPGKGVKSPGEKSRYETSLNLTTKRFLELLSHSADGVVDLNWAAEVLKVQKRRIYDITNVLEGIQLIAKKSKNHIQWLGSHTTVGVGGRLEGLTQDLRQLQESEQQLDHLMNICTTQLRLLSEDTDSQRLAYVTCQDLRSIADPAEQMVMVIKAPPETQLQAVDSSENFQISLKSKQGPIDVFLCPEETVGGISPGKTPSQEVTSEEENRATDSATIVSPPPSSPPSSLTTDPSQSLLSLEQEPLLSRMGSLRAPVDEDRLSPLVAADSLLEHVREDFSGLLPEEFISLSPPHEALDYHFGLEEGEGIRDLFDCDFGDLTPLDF

With `O=C(OCCCCCOC(=O)c1ccccc1)c1ccccc1`, the call in assay [1], in [2], in assay [3], in assay [4], in assay [5] and in [6] was inactive. Besides, the outcome in assay [7], in [8], in assay [9] and in [10] was inactive.

Consider `COC(=O)c1ccc(O)cc1`, for which the molecule was classed as inactive in [1], in [2], in [3], in [4], in [5] and in assay [7]. Besides, the call in assay [8], in [9] and in assay [10] was inactive. Moreover, the AC50 (usually the concentration giving half of the maximal activity seen) in assay [6] was 67.4 µM (active).

Take `Cc1cccc(C)c1O`: the molecule was called inactive in assay [1], in [2], in [3], in assay [4], in assay [5] and in assay [6]. Moreover, the call in [7], in assay [8], in assay [9] and in [10] was inactive.

As for `CCCCCCCCCCCC(=O)OC`, the molecule was classed as inactive in assay [1], in assay [2], in assay [3], in assay [4], in assay [5] and in assay [6]. Also, the molecule was classed as inactive in assay [7], in assay [8], in assay [9] and in assay [10].

On to `C=CCOC(=O)c1ccccc1C(=O)OCC=C`, for which the molecule was classed as inactive in assay [1], in assay [2], in assay [3], in assay [4], in assay [5] and in [6]. In addition, the molecule was called inactive in assay [7], in assay [8], in [9] and in assay [10].

For the molecule `COc1ccc(C)cc1N`, the outcome in assay [1], in assay [2], in assay [3], in assay [4], in assay [5] and in [6] was inactive. In addition, the molecule was called inactive in assay [7], in assay [8], in [9] and in [10].

Turning to `O=C(N[C@@H](Cc1ccccc1)[C@@H](O)C(=O)N1C[C@@H](O)[C@@H](O)C1)c1cc2cc(Cl)ccc2[nH]1`, the molecule was called inactive in assay [1], in assay [3], in [4], in assay [5], in assay [6] and in [7]. The result in [8], in [9] and in assay [10] was inactive. The AC50 in [2] was 165 µM (active).

In the case of `CC=Cc1ccc(O)c(OC)c1`, the molecule was called inactive in assay [1], in [2], in assay [3], in assay [4], in [5] and in assay [6]. For the same molecule, the molecule was classed as inactive in assay [7], in assay [8], in assay [9] and in assay [10].

Consider `CCCc1cc(=O)[nH]c(=S)[nH]1`, for which the molecule was called inactive in assay [1], in assay [2], in assay [3], in assay [4], in assay [5] and in assay [7]. The molecule was classed as inactive in assay [8], in assay [9] and in assay [10]. In addition, the AC50 in [6] was 4.56 µM (active).

For the molecule `Cc1cc(NC(=O)C(=O)O)cc(C)c1Oc1ccc(O)c2c1CCC2`, the result in [1], in assay [2], in [3], in [4], in [5] and in [6] was inactive. Also, the molecule was called inactive in [7], in assay [8], in assay [9] and in assay [10].

For the molecule `CC(CO)OC(C)CO` (stereo not given) (tested in a mixture with another compound), the result in assay [1], in assay [2], in assay [3], in assay [4], in assay [5] and in assay [6] was inactive. The result in assay [7], in assay [8], in assay [9] and in assay [10] was inactive.

Regarding `CC1(C)CC(N=C=O)CC(C)(CN=C=O)C1` (stereo not given), the call in [1], in assay [2], in [3], in assay [4], in [5] and in assay [6] was inactive. Moreover, the molecule was called inactive in assay [7], in assay [8], in assay [9] and in [10].

On to `CCCCCCCCCCCCCCCC`, for which the molecule was classed as inactive in assay [1], in assay [2], in [3], in assay [4], in assay [5] and in assay [6]. For the same molecule, the call in assay [7], in assay [8], in assay [9] and in assay [10] was inactive.

Take `COc1cc(-c2nc(NC(=O)c3cc4cc(C)cc(C)c4n3CC(=O)O)sc2CCC2CCCCC2)c(OC)cc1Cl`: the result in assay [1], in [3], in [5], in assay [6], in assay [8] and in assay [9] was inactive. The molecule was classed as inactive in assay [10]. Also, the AC50 is 25.6 µM (active) in assay [2], 9.13 µM (active) in [4] and 32.2 µM (active) in assay [7].

For `Clc1cc(Cl)c(Cl)cc1Cl`, the molecule was classed as inactive in [1], in assay [2], in [3], in [4], in assay [5] and in [6]. Also, the call in assay [7], in assay [8], in assay [9] and in assay [10] was inactive.

`COCCOC[C@H](CC1(C(=O)NC2CCC(C(=O)O)CC2)CCCC1)C(=O)Oc1ccc2c(c1)CCC2` (stereo not given in full): the outcome in assay [1], in assay [2], in [3], in assay [4], in assay [5] and in assay [6] was inactive. In addition, the molecule was classed as inactive in assay [7], in assay [8], in assay [9] and in [10].

Consider `Cc1ccc2ncccc2c1`, for which the molecule was called inactive in assay [1], in [2], in assay [3], in assay [4], in [5] and in [6]. Besides, the molecule was classed as inactive in [7], in assay [8], in [9] and in assay [10].

With `O=c1[nH]cc(F)c(=O)[nH]1`, the call in [1], in [2], in [3], in assay [4], in assay [5] and in assay [6] was inactive. Moreover, the molecule was classed as inactive in [7], in assay [8], in assay [9] and in assay [10].

For `CN[C@H]1CC[C@@H](c2ccc(Cl)c(Cl)c2)c2ccc(S(N)(=O)=O)cc21`, the molecule was called inactive in assay [1], in assay [2], in assay [3], in assay [4], in assay [5] and in [6]. Besides, the outcome in [7], in assay [8], in assay [9] and in assay [10] was inactive.

For `COc1cc(C=O)ccc1O`, the molecule was called inactive in [1], in assay [2], in assay [3], in [4], in assay [5] and in assay [6]. The result in [7], in [8], in assay [9] and in assay [10] was inactive.

With `CC1(C)NC(=O)NC1=O`, the call in assay [1], in assay [2], in assay [3], in assay [4], in [5] and in [7] was inactive. Also, the result in assay [8], in assay [9] and in assay [10] was inactive. The AC50 in [6] is 26.3 µM (active).

On to `CCCCN(CCCC)CCCC`, for which the molecule was called inactive in assay [1], in assay [2], in [3], in assay [4], in assay [5] and in [6]. Further, the outcome in assay [7], in assay [8], in assay [9] and in assay [10] was inactive.

Source of the values: PubChem BioAssay (EPA / NIEHS).
